Sampled rows, rich in hits. Any-hit rate of the full collection: about 5.7%.
GLP-1R inv ag: qHTS of GLP-1 Receptor Inverse Agonists (Inhibition Mode) | Glucagon-like peptide 1 receptor (Homo sapiens), P43220 | HEK293 GLP-1R CRE-luciferase, luminescence, 24 h; GLP-1R form is constitutively active | Potency, µM (doses to about 38.3 µM), usual class: inhibitors | 410,000 tested, 1.6% active | AID 624417, 2012; further: nearly all actives have a fitted effect of over 55% in size
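HEK293 cells stably co-expressing a cAMP-responsive luciferase reporter and constitutively active GLP-1R were seeded, incubated 12 h, then exposed to compounds for 24 h at 37 C. Luminescence was read 12 min after detection reagent; inverse agonists lower signal.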
ClpP mod: qHTS Assay for Activators of ClpP. AID 651965, 2013. Potency, µM (top dose mostly 57.5 µM). 340,000 tested, 1.9% active. ATP-dependent Clp protease proteolytic subunit (Bacillus subtilis (strain 168)), P80244. purified B. subtilis ClpP, FRET peptide cleavage, 20 min; active means well fitted falling curve with a large enough effect; inconclusive means small, poorly fitted or top-dose-only effect; inactive means no such curve, though single readings can be large or run the other way; further: the source files actives as falling curves though it sought activators and does not explain the sign; nearly all actives have a fitted effect of over 65% in size
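FRET quenching reversal measured ClpP activation: 10 microg/mL B. subtilis ClpP at pH 8 with the FRET-FV decapeptide, read at 430 nm after 320 nm excitation. The 20-min minus 0-min signal was scaled between DMSO/no-enzyme wells and ADEP (5.8 microM final).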
GLP-1R agonist: qHTS of GLP-1 Receptor Agonists | Potency, µM (highest dose often 45.6 µM), most hits filed as activators | 380,000 tested, 0.007% active | AID 624172, 2012 | HEK293 GLP-1R CRE-luciferase, luminescence, 4-6 h; cells express a hypersensitive GLP-1R form | Glucagon-like peptide 1 receptor (Homo sapiens), P43220
DRD3 antagonist: qHTS of D3 Dopamine Receptor Antagonist: qHTS; 360,000 tested, 2.5% active; AID 652054, 2013; D3R cells, DiscoveRx beta-arrestin luminescence, antagonist mode; hits give low values; max response, negative = inhibition, %; in the data active means max response below about -50%; inconclusive means no clear call, values can overlap the other calls
Target sequence (P35462 whole entry, looked up): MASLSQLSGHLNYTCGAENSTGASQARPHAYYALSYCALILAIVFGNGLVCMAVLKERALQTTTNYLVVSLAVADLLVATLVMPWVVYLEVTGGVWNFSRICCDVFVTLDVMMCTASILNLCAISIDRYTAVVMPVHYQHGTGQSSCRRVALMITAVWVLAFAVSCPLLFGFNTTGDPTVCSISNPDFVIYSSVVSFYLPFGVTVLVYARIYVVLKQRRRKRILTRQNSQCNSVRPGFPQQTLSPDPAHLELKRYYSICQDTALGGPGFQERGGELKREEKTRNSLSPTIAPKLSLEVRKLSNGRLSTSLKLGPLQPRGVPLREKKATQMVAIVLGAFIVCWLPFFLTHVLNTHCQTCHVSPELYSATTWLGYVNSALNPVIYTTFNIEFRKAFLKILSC
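Cells plated overnight at 1500 cells/well, then exposed to library compounds with dopamine controls for 90 minutes at 37 degrees C. DiscoveRx reagent added for 30–60 minutes at room temperature; luminescence read, quantitative HTS format.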
DRD3 agonist: qHTS of D3 Dopamine Receptor Agonist: qHTS | D(3) dopamine receptor (Homo sapiens), P35462 | 410,000 tested, 0.58% active | max activation, % | D3R DiscoveRx beta-arrestin cells, luminescence, 90 min; in the data active means max activation above about 30%
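Agonist-mode cell screen: cells plated at 1500/well and incubated overnight at 37 °C, then exposed to library compounds for 90 min at 37 °C. Detection reagent was added for 30–60 min at room temperature, and luminescence was read.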
HEK293 tox: qHTS of GLP-1 Receptor Inverse Agonists: Cytotox Screen; HEK293 cAMP-luciferase reporter cells, luminescence, 24 h; Potency, µM (top dose mostly 38.3 µM), usual class: inhibitors; 410,000 tested, 0.13% active;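 further: loss of luciferase light is scored as toxicity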
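Compound-treated cells are incubated 24 hr at 37 deg C under 5% CO2 after a 12 hour attachment period, then luciferase detection reagent is added and luminescence is measured following 12 min at room temperature; lowered signal indicates toxicity.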
Large screens that a line does not name were inactive. Unless noted, the call rests on the fitted dose curve; in most records, active means well fitted curve in the direction sought with a large enough effect; inconclusive means small, poorly fitted or top-dose-only effect, or another doubt; inactive means no such curve, though single readings can be large; an effect the other way counts as inactive or inconclusive.

O=C(NNc1ccccc1C(F)(F)F)c1sccc1Cl	none (no result: GLP-1R inv ag, GLP-1R agonist, DRD3 antagonist, DRD3 agonist, HEK293 tox)
CCCCCCN1C[C@@H](n2cc(-c3ccc(F)cc3)nn2)[C@H](O)C[C@@H]1c1ccc(OC)cc1	GLP-1R inv ag 3.16µM, HEK293 tox inconclusive
NC(CCc1ccccc1)c1csc(Nc2nccc(C(F)(F)F)n2)n1 (configuration not stated)	none
O=C(NCc1ccc(F)cc1)C1C2C=CC3(CN(Cc4cccnc4)C(=O)C13)O2 (configuration not stated)	DRD3 agonist 31.1
CCCCCOc1ccc(C(=O)N(Cc2ccco2)C2CCS(=O)(=O)C2)cc1 (configuration not stated)	DRD3 agonist 30.2
O=C(CCC(=O)Nc1cc(C(F)(F)F)ccc1Cl)N/N=C\c1cc([N+](=O)[O-])ccc1O	GLP-1R inv ag inconclusive, DRD3 antagonist -70, HEK293 tox inconclusive (no result: ClpP mod)
Nc1[nH]c(=O)[nH]c(=O)c1N=Cc1ccccc1	ClpP mod 28µM
COCCNc1nnc(SC(C)C(=O)Nc2c(C)n(C)n(-c3ccccc3)c2=O)s1 (configuration not stated)	none
COC(=O)c1cc(NC(=O)c2cc(-c3ccc(Cl)cc3)oc2C(F)(F)F)ccc1N1CCOCC1	GLP-1R inv ag inconclusive
O=C(Cc1ccc(F)cc1)NO	none (no result: GLP-1R inv ag, GLP-1R agonist, DRD3 antagonist, DRD3 agonist, HEK293 tox)
CC(C)COC(=O)N1CCCCC1c1cc(C(=O)Nc2ccccc2)no1 (configuration not stated)	GLP-1R inv ag inconclusive
COc1ccc(OCC(=O)NC(Cc2c[nH]c3ccccc23)C(=O)O)cc1 (configuration not stated)	none (no result: GLP-1R agonist, DRD3 antagonist)
NC(=O)C1=C(N=C2CCCCC2)CCCC1	ClpP mod 32µM
CCc1ccc(-c2cn3nc(CC)sc3n2)cc1	GLP-1R inv ag inconclusive (no result: GLP-1R agonist, DRD3 antagonist)
COc1ccc(C)cc1NC(=O)CNC(c1ccccc1)c1ccccc1	GLP-1R inv ag inconclusive
CCCN1CCN(CCNC(=O)Nc2ccccc2OCC)CC1	none (no result: GLP-1R agonist, DRD3 antagonist)
COc1ccc(-c2cc(C#N)nc(Oc3ccc(Cl)cc3)n2)cc1	ClpP mod 7.9µM
OC(c1ccc(F)c(F)c1)c1nc(-c2cnc3ccccc3c2)cs1 (configuration not stated)	GLP-1R inv ag inconclusive, ClpP mod inconclusive, GLP-1R agonist inconclusive
O=C(NCc1ccccc1)C1c2ccccc2OCC(=O)N1Cc1ccccc1 (configuration not stated)	none
CC(C)C[C@H](N)c1cn([C@@H](CCCCN)C(=O)N2CCNCC2)nn1	GLP-1R inv ag 0.89µM, HEK293 tox inconclusive
Oc1ccc(Cl)cc1CNCC1CCCCC1	GLP-1R inv ag inconclusive, DRD3 antagonist -75.6
CC(C)(C)C(=O)N/C(N)=N/c1nc2ccccc2o1	GLP-1R inv ag 11µM, HEK293 tox inconclusive (no result: ClpP mod)
N#Cc1c(SCC(=O)Nc2nncs2)sc2c(O)cc(=O)[nH]c12	none (no result: ClpP mod)
CCOc1ccc(C(c2c(O)cc(C)n(CCOC)c2=O)N2CCN(c3ccc(F)cc3)CC2)cc1 (configuration not stated)	none (no result: GLP-1R agonist, DRD3 antagonist)
O=C(c1ccc(Br)cc1)c1cc([N+](=O)[O-])ccc1N1CCOCC1	GLP-1R inv ag 1.4µM, HEK293 tox inconclusive
CCCCC(=O)NC(c1ccccc1Cl)c1ccc2cccnc2c1O (configuration not stated)	GLP-1R inv ag inconclusive, HEK293 tox inconclusive
CCOC(=O)c1ccc(-n2c(N)c(C(=O)OC)c3nc4ccccc4nc32)cc1	ClpP mod 2.82µM (no result: GLP-1R agonist, DRD3 antagonist)
O=C(NC12CC3CC(CC(C3)C1)C2)c1ccc(-c2ccc(Br)cc2)o1	GLP-1R inv ag inconclusive, ClpP mod 31.6µM
Cc1ccc(-n2ncc3c(Nc4cccc(C(F)(F)F)c4)ncnc32)cc1C	GLP-1R inv ag inconclusive (no result: GLP-1R agonist, DRD3 antagonist)

Source: PubChem BioAssay (National Center for Advancing Translational Sciences (NCATS))
